An excerpt weighted towards active compounds, which were near 2.4% of everything screened.
M1 PAM: human M1 muscarinic receptor positive allosteric modulators, primary screen, CHO-K1 cells, Fluo-8 calcium fluorescence, 1536-well; activation, % at 3 µM; hit rate 0.088% among 360,000; CHO-K1 hM1, ACh EC20; 0% = ACh EC20, 100% = maximal ACh; Muscarinic acetylcholine receptor M1 (Homo sapiens), P11229; in the data active means activation above about 19%, passing the limit was not always enough
Target sequence (P11229 whole entry, looked up): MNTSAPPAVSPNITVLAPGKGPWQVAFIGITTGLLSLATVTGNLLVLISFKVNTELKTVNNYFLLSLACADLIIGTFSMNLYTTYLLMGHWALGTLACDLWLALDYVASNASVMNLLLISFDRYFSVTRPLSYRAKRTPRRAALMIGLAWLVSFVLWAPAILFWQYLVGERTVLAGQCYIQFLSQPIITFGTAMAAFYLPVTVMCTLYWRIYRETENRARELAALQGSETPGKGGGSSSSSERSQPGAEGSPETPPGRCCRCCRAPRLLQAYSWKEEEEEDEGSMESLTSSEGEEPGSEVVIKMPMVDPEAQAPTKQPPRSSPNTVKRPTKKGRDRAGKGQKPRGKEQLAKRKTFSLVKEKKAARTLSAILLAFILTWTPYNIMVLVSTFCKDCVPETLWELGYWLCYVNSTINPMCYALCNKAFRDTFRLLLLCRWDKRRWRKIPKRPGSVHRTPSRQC
M1 antag: human M1 muscarinic receptor antagonists, primary screen, CHO-K1 cells, Fluo-8 calcium fluorescence, 1536-well; AID 588852, 2011; CHO-K1 hM1, ACh EC80 antagonist; inhibition, % at 3 µM; hit rate 1.3% among 360,000; Muscarinic acetylcholine receptor M1 (Homo sapiens), P11229;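 active means percent inhibition above its own plate's cutoff, namely the mean of that plate's compound wells plus 3 SD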;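 further: peak over basal fluorescence ratio during 140 s after agonist addition; 0% = ACh EC80 plus DMSO and 100% = DMSO alone without agonist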
CHO-K1 Ca PAM: nonselective calcium activators in parental CHO-K1 cells, primary screen, counter-screen for M1 PAM project, cell-based, Fluo-8 calcium fluorescence, full deck, 1536-well; hit rate 0.02% among 360,000; activation, % at 3 µM; ATP EC20; 0% at ATP EC20, 100% at ATP max;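 active means activation above the run cutoff, the mean activation of all test compounds plus 3 SD, cut at about 40% in these data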;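 further: peak over basal fluorescence ratio in a 140 s read after ATP addition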
CHO-K1 Ca antag: M1 antagonist counterscreen hit in parental CHO-K1 cells; hit rate 0.6% among 360,000; ATP-induced calcium, Fluo-8 fluorescence; AID 602250; inhibition, % at 3 µM;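 active means inhibition above a per-plate cutoff, the plate's mean sample inhibition plus 3 SD, cut at about 24% in these data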;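 further: 0% = DMSO plus EC80 ATP and 100% = DMSO alone without ATP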
CHO-K1 Ca ag: counter-screen for M1 agonists: effect in parental CHO-K1 cells; Fluo-8 calcium fluorescence; scaled to maximal ATP response, vehicle zero; activation, % at 3 µM; hit rate 0.48% among 360,000; in the data active means activation above about 15%;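 further: untransfected CHO-K1 host cells lacking M1 receptor as counterscreen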
CHRM1 agonist: human M1 muscarinic receptor agonists, primary screen, Fluo-8 calcium fluorescence, CHO-K1 cells, HTS | hit rate 0.33% among 360,000 | Muscarinic acetylcholine receptor M1 (Homo sapiens), P11229 | CHO-K1 hM1, agonist mode; 0% DMSO, 100% acetylcholine EC100 | activation, % at 3 µM | AID 588814, 2011;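 active means activation above the run's mean compound activation plus 3 SD, cut at about 16% in these data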;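 further: peak over basal fluorescence ratio within a 140 s kinetic read after compound addition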
* marks the source's active call; other numbers are inactive results.

SMILES	M1 PAM	M1 antag	CHO-K1 Ca PAM	CHO-K1 Ca antag	CHO-K1 Ca ag	CHRM1 agonist
Cc1cc(C)c(OCC(=O)OCC(=O)NCc2cccs2)c(C)c1	1	-7	-12	5	0	-2
C(=C\c1ccccc1)/CN1CCN(Cc2nc(Cc3ccccc3)no2)CC1	-31	43*	16	6	0	-12
CC(C)C(C(=O)N1CCN(Cc2ccccc2)CC1)c1ccccc1 (stereo not drawn)	-28	89*	3	1	2	-8
CCn1nc(C)cc1-c1nnc(Sc2ncc([N+](=O)[O-])s2)n1C	4	-1	3	3	0	-4
O=C1CSC(c2ccccc2)N1CC(O)c1ccc([N+](=O)[O-])cc1 (stereo not drawn)	4	-1	20	-9	4	-5
CC(C)CCN1CCN(Cc2cc3ccccc3[nH]2)CC1CCO (stereo not drawn)	12	-3	11	12	16*	1
Cc1ccc(C)c(OCCC(=O)OCC(=O)Nc2ccc(N3CCOCC3)cc2)c1	-1	-3	-14	-9	2	-1
O=C(O)c1cccc(CN2C(=O)c3ccccc3C2=O)c1	11	-1	-11	11	-1	1
Cc1ccc(Cl)cc1N1CCN(c2cccc[n+]2C)CC1	-19	48*	14	-3	4	-6
C=CCNC(=O)COc1c(C)ccc(C)c1C	-1	17	6	-13	0	-7
NC(=O)C1CCCN(CC(=O)Nc2ccccc2C(=O)NC2CC2)C1 (stereo not drawn)	9	-7	5	-19	1	-2
CN1CCn2cnc(C(=O)NCc3ccccc3)c2C1=O	-21	24	-9	11	5	-1
CC(C)(CNC(=S)NCCc1ccccc1)CNC(=S)NCCc1ccccc1	-10	18	-10	28*	12	-2
COc1ccccc1NC(=O)C1CCCCN1S(=O)(=O)c1ccc(F)cc1 (stereo not drawn)	3	-2	2	8	0	-7
O=C1C2CC=CCC2C(=O)N1c1ccc(NCCc2ccccc2)c([N+](=O)[O-])c1 (stereo not drawn)	11	-13	15	-11	1	-4
N#Cc1cc2nc(O)c(O)nc2cc1[N+](=O)[O-]	0	-15	11	-2	0	-3
Cc1ccc(NC(=O)CN2C(=O)NC(C)(c3ccc(Cl)cc3)C2=O)cc1 (stereo not drawn)	15	-2	-8	6	6	18*
COc1ccc(-c2nc(N3CCN(C)CC3)sc2-c2ccc(OC)cc2)cc1	4	-7	21	-9	2	-4
Cc1ccnc2nc(C(=O)OCC(=O)NC3CCCC(C)C3C)nn12 (stereo not drawn)	30*	-23	-4	-16	-1	1
CCCn1c(NC(=O)CCS(=O)(=O)c2ccc(C)cc2)nc2ccccc21	2	-3	-5	-5	0	-5
CN(C)c1cc[n+](CC(=O)c2ccc(Br)cc2)cc1	-4	10	7	-13	-1	-4
Nc1c(C(=O)CSc2nnc(-c3ccccc3)o2)c(=O)[nH]c(=O)n1C1CC1	6	-2	1	-8	0	-1
CN(c1cccc(NC(=O)Nc2cccc(Cl)c2)c1)S(C)(=O)=O	-12	14	1	20	18*	10
CC(C)(C)NC(=O)NC(=O)CSc1nnc(-c2ccccc2F)n1N	-6	14	-8	33*	0	0
Cc1nnc(SCC(=O)Nc2cccc(S(=O)(=O)N(C)c3ccccc3)c2)s1	-19	36*	-6	21	14	1
SMILES	M1 PAM	M1 antag	CHO-K1 Ca PAM	CHO-K1 Ca antag	CHO-K1 Ca ag	CHRM1 agonist
CC(=O)c1cnc(Nc2cccc(Cl)c2Cl)s1	10	-9	20	1	17*	-5
COc1ccc(-n2nnnc2CNC(=O)C2CC(=O)N(c3ccc(Cl)cc3)C2)cc1 (stereo not drawn)	14	-21	-2	1	1	0
C=CCNC(=O)CN1C(=O)NC(C)(c2ccc(OC)cc2)C1=O (stereo not drawn)	-1	-2	-14	-3	1	0
O=C(N1CCOCC1)C1(c2ccc(Cl)cc2)CCCC1	9	-5	16	-13	1	-4
Cc1ccc(CS(=O)Cc2ccc(C(=O)NCc3ccccc3Cl)o2)cc1 (stereo not drawn)	-13	39*	-14	-2	0	-4
COc1ccc2c(c1)CCc1cc(C(=O)N3CCN(c4ccc(N5CCOCC5)nn4)CC3)sc1-2	-17	7	-10	31*	1	-5
Cc1ccccc1Sc1ccc(N)cn1	-26	59*	2	-1	4	-4
CCOC(=O)C1CCN(C(=O)c2cccnc2)CC1	27*	12	-1	6	0	-3
CCC(=O)N1CCc2cc(S(=O)(=O)CCC(=O)NCc3cccc(OC)c3)ccc21	3	51*	2	-18	1	-4
O=C(COC(=O)/C=C/c1ccccc1)Nc1ccc2c(c1)OCCO2	27*	-18	6	-20	0	2
O=C(Nc1ccc(Cl)cc1)Nc1ccccc1CC[N+](=O)[O-]	-21	11	-14	24*	10	0
CCOc1ccc(C(C(=O)NCC2CCCO2)N(Cc2cccc(OC)c2)C(=O)c2snc(C(N)=O)c2N)cc1 (stereo not drawn)	2	2	-13	3	1	-2
COc1ccccc1C(=O)C1CCCN(Cc2cccc(OCCO)c2)C1 (stereo not drawn)	-8	-3	-4	14	0	-8
NC(=S)NN=C(c1ccc(Br)cc1)C1CC1	6	-12	8	-4	1	-1
O=C1CC(=C(c2ccccc2)c2ccccc2)C(=O)N1CCN1CCN(c2cccc(Cl)c2)CC1	-1	7	2	-1	1	-5
CON(C)S(=O)(=O)c1cccc(C(=O)Oc2ccc(N(C)S(=O)(=O)c3ccccc3)cc2)c1	1	2	9	-3	4	-1
CC(C)OC(=O)c1c2c(n3ccccc13)C(=O)c1ccccc1C2=O	-3	20	14	4	18*	12
O=C(CSc1nnc2n1CCCN2)c1ccc([N+](=O)[O-])cc1	8	-9	3	9	19*	-5
O=C(c1[nH]ncc1-c1cccc(Br)c1)C1CO1 (stereo not drawn)	7	-16	-6	-8	0	-3
CCOC(=O)c1c(NC(=S)N2CCN(C)CC2)sc2c1CCN(C(=O)OCC)C2	15	-12	5	-16	0	23*
CN(C(=O)COC(=O)c1cccs1)c1ccccc1	5	-4	-10	-3	0	-1

Assay outcomes: PubChem BioAssay, The Scripps Research Institute Molecular Screening Center
